Key:
Assay in all cases: PBM binding z-score (relative to random genomic background probes); higher = stronger binding; sequences stand for … in GC…GCGATTGACAGCGTAGAATGAAGG
[1] = tested on: FXR:RXRa (NR concentration 270 nM, RXRa partner concentration 90 nM)
Summary of the method: (§1)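 Custom Agilent 4×180K protein-binding microarrays carried double-stranded probes, each with a 34-nt variable region. These regions held direct-repeat seeds, single-nucleotide variants, half-site ablations and random human genomic background sequences. Ligand-free nuclear receptor dimers were incubated on the arrays for 1 h, antibodies against each partner (one per run) detected binding, and scanned fluorescence was regression-normalized. Binding z-scores take the random background probes as reference.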

[2] = tested on: LXRa:RXRa (NR concentration 270 nM, RXRa partner concentration 90 nM)
Summary of the method: as §1

[3] = tested on: LXRa homodimer (NR concentration 270 nM)
Summary of the method: as §1

[4] = tested on: LXRb:RXRa (NR concentration 270 nM, RXRa partner concentration 90 nM)
Summary of the method: as §1

[5] = tested on: LXRb homodimer (NR concentration 270 nM)
Summary of the method: as §1

[6] = tested on: PPARa:RXRa (NR concentration 270 nM, RXRa partner concentration 90 nM)
Summary of the method: as §1

[7] = tested on: PPARg:RXRa (NR concentration 180 nM, RXRa partner concentration 90 nM)
Summary of the method: as §1

[8] = tested on: PPARg:RXRa 270nM:90nM, anti-RXR (NR concentration 270 nM, RXRa partner concentration 90 nM)
Summary of the method: as §1

[9] = tested on: PPARg:RXRa 30nM:10nM, anti-RXR (NR concentration 30 nM, RXRa partner concentration 10 nM)
Summary of the method: as §1

[10] = tested on: PPARg:RXRa 90nM:30nM, anti-RXR (NR concentration 90 nM, RXRa partner concentration 30 nM)
Summary of the method: as §1

[11] = tested on: PPARg:RXRa DBDmut IVT, anti-RXR (DBD mutation: RXRa K156A/R161A, NR concentration 270 nM, RXRa partner concentration 90 nM)
Summary of the method: as §1

[12] = tested on: PPARg:RXRa IVT, anti-PPARg (NR concentration 270 nM, RXRa partner concentration 90 nM)
Summary of the method: as §1

[13] = tested on: PPARg DBDmut:RXRa IVT, anti-PPARg (DBD mutation: PPARg1 K132A/R137A, NR concentration 270 nM, RXRa partner concentration 90 nM)
Summary of the method: as §1

[14] = tested on: PPARg DBDmut IVT, anti-PPARg (DBD mutation: PPARg1 K132A/R137A, NR concentration 270 nM)
Summary of the method: as §1

[15] = tested on: PPARg homodimer (NR concentration 180 nM)
Summary of the method: as §1

[16] = tested on: PXR:RXRa (NR concentration 270 nM, RXRa partner concentration 90 nM)
Summary of the method: as §1

[17] = tested on: PXR homodimer (NR concentration 270 nM)
Summary of the method: as §1

[18] = tested on: RARa:RXR (NR concentration 270 nM, RXRa partner concentration 90 nM)
Summary of the method: as §1

[19] = tested on: RARa homodimer (NR concentration 270 nM)
Summary of the method: as §1

[20] = tested on: RARb:RXRa (NR concentration 270 nM, RXRa partner concentration 90 nM)
Summary of the method: as §1

Sequence	PBM binding z-score [1]	PBM binding z-score [2]	PBM binding z-score [3]	PBM binding z-score [4]	PBM binding z-score [5]	PBM binding z-score [6]	PBM binding z-score [7]	PBM binding z-score [8]	PBM binding z-score [9]	PBM binding z-score [10]	PBM binding z-score [11]	PBM binding z-score [12]	PBM binding z-score [13]	PBM binding z-score [14]	PBM binding z-score [15]	PBM binding z-score [16]	PBM binding z-score [17]	PBM binding z-score [18]	PBM binding z-score [19]	PBM binding z-score [20]
AGAACGAGGGCAATGAGTTGATTGCACGGGTGGC	0.165	0.157	-0.593	-0.398	-0.715	1.23	1.15	0.624	-0.179	0.252	3.14	2.43	0.337	-0.0138	-0.0601	1.65	6.35	0.166	-0.231	1.89
GCGACTGGGGCAAAGCATGTTACCATAAGGTTGG	-0.69	-0.602	-0.362	-0.192	-1.06	0.898	1.61	2.22	0.294	1.58	4.73	3.23	-0.245	-0.674	0.0632	-0.48	-0.713	-0.255	-1.06	0.551
CGAACTATGTCATTGACAGGACAGTGAATAGTAA	-0.339	-0.306	-0.302	0.00263	-0.414	0.765	0.677	0.347	0.272	0.497	3.29	2.17	0.536	1.15	0.302	0.0899	0.452	0.317	0.439	0.614
CGTCCAAGCTCATAGGAGGTCAGTGAAGACAGAT	0.888	1.51	1.08	1.33	-0.0875	1.92	0.491	0.292	-0.158	0.173	0.199	0.722	-0.21	-0.262	1.08	1.59	0.494	1.79	0.761	2.03
CTACCAAGATGAACAAGGTCGTTGATTACTATTC	0.828	0.783	0.9	1.49	0.267	1.09	0.228	0.135	-0.0206	0.314	0.459	0.305	0.173	0.136	0.792	1.53	1.73	1.45	1.7	0.656
GTACCAAGGTGAATACGTCGTTGATGAGTAGGCG	0.119	-0.0604	-0.411	-0.17	-0.867	0.781	0.854	0.362	0.117	0.456	1.17	1.59	-0.251	-0.137	-0.116	-0.261	-0.456	0.186	0.0524	1.03
CGAACTAGGTCATTGACAGGACTGTGAATAGTAA	4.46	2.5	0.131	1.81	0.103	4.71	7.38	6.1	4.05	5.52	7.96	8.16	2.42	3.75	1.48	1.11	0.155	1.81	-0.0382	3.43
CCTAGCAGGCCAGGGTTACTCAAGCATTTCGCTT	-0.32	0.0268	-0.897	0.041	-1.32	0.412	-0.105	0.539	-0.759	-0.212	0.153	-0.137	-1.74	-1.06	-0.6	-0.139	-0.48	0.193	-0.665	0.303
TCTTGTAGATCAGCAGGTTATGAAAGCTGGCCAA	0.122	0.0807	-0.501	0.444	-0.22	0.665	-0.222	1.29	2.49	1.59	1.43	0.523	-0.144	0.592	-0.672	0.11	-0.253	0.383	-0.663	0.164
CCAGACAGGTTAGAAGGTAACTCAGCCTCGATTA	0.224	0.466	0.473	0.483	0.172	0.816	0.402	0.288	-0.236	0.116	0.311	0.0619	-0.119	-0.234	1.19	0.328	0.257	0.828	0.903	0.829
CCTTACGGGTCACTGACACGTTATAGCATTTGGA	5.87	3.87	0.355	3.38	0.0224	5.4	4.48	4.55	1.45	3.25	3.57	3.64	1.42	0.499	1.94	3.1	0.171	3.98	0.948	3.99
CGAACTAGGTGAAGGACAGTGAATCTCCGCACGC	-0.222	-0.234	-0.52	-0.714	-1.01	2.1	3.52	3.2	0.549	2.14	7.22	6.69	0.351	1.02	-0.373	-0.343	-0.341	-0.0643	-0.232	0.792
TCGAGTAGGTTAGTCGGGGCATTGAGCCAACATA	-0.211	-0.326	-0.78	0.048	-1.23	0.416	-0.175	0.835	1	0.777	2.07	2.19	-0.804	-1.03	-0.25	-0.121	-0.392	0.186	-0.979	0.355
TCTTGGAGATCAGCAGGTTAAGAAAGCTGGCCAA	0.173	-0.0127	-0.38	0.0269	-0.539	0.752	-0.546	0.883	2.2	1.52	1.35	-0.4	-0.469	-0.467	-0.281	0.203	-0.366	0.266	0.00806	0.0526
ATCGAAAGGCCGAGGTGAGTATAGAGAAAGGGAA	0.0206	-0.227	-0.447	-0.337	-0.455	-0.0261	0.313	-0.133	-0.0137	-0.154	-0.777	0.581	-0.257	0.0911	0.14	-0.348	0.0633	0.0364	-0.273	1.53
TCTAGTTGGTCAAAGGTCAGACACTCGAAATGCG	4.59	4.69	2.66	4.41	1.43	5.67	11.3	9.55	11.6	11.6	3.43	5.86	1.03	0.417	4.36	4.74	1.67	6.17	3.82	4.53
TCTAGCAGGCCAGAGGCTCACTCAAGAGGTACGG	-1.6	-1.07	-0.954	-0.966	-1.81	-0.344	0.578	1.01	1.38	1.21	0.411	-0.442	-1.19	-2.42	-1.71	-0.83	-1.3	-0.758	-1.3	-0.419
GGAACGAGGGCATTCCAGTTGATAGCATGGCGAT	1.15	1.43	-0.298	0.454	-0.264	1.42	0.909	0.848	-0.214	0.301	3.02	2.32	0.37	-0.74	0.527	2.19	0.706	0.917	-0.491	1.81
GCTAGTTGGTCAGTAAAACGTCACACACCGGTCG	-0.277	-0.464	-0.383	-0.473	-0.195	-0.343	0.524	-0.186	-0.445	-0.286	0.256	0.168	0.0879	-0.472	-0.368	-0.432	-0.66	-0.372	-0.12	0.305
CCAGACAGGTGAGAAGTTAACTCAGCCTCGATTA	-0.198	-0.285	-0.173	0.0436	-0.306	0.706	0.596	1.25	-0.0978	0.58	0.968	0.347	-0.638	-0.46	0.326	-0.109	0.36	0.0412	0.721	0.4
AGAATGAGGTTATTAAGATCAGGAAATTGCGGTC	1.33	1.7	0.37	1.3	-0.00704	2.59	1.63	1.8	0.356	1.47	2.71	2.49	1.18	0.481	0.657	1.3	0.566	1.3	0.579	1.42
CCGACTGGGGCAAGGTTACCAAAACGCACAGCCA	0.221	0.494	-0.00504	0.617	-1.39	2.07	2.78	3.62	1.01	2.6	3.12	3.53	-0.395	-0.973	0.0774	0.341	-0.627	1.09	-0.287	1.73
CCGACTGGGGCATAAGGTTACCATCAGCCAGCCC	0.308	1.43	-0.15	0.516	-1.51	1.9	2.3	2.99	1.18	2.32	2.93	3.1	-0.916	-1.26	0.425	0.317	-0.375	1.06	-0.135	1.37
CCTAGCAGGCCTGGGTCACTCAAGCATTTCGCTT	0.369	0.545	-0.474	0.861	-0.369	1.34	-0.336	0.314	-0.828	-0.485	0.171	0.217	-1.39	-1.28	0.279	0.53	-0.661	1.16	0.152	1.43
CCGACTGGGGCTAGGTTACCATAACGCACAGCCA	-0.553	-0.225	-0.483	-0.184	-0.938	-0.107	0.784	0.0405	-0.564	-0.369	0.166	0.0447	-1.21	-1.97	-0.278	-0.509	-0.572	-0.318	-0.21	0.392
GCTAGTAGGCCATTTGGGTCACTCAATGACGGGC	-0.0419	-0.00892	-0.666	-0.044	-0.894	1.98	2.27	2.41	0.459	1.79	5.94	5.02	-0.157	-0.997	0.311	0.202	-0.242	0.598	-0.704	1.47
TGAATGAGGTTATAGATCAGGGAACGTGGCGTCG	1.56	1.48	-0.163	0.762	0.262	2.84	2.57	3.62	2.18	3.73	1.18	1.89	1.37	0.361	1.11	0.894	0.211	1.58	0.661	1.34
CCTTTCGGGTCAAGGTTATAGCACGGGTGGTACG	5.72	3.85	0.197	3.11	0.545	5.06	4	5.1	1.91	4.2	1.96	3.48	0.691	0.648	2.93	3.67	0.171	4.51	0.494	4.3
TGTATGAGGTTATAAGATCAGGGAACGTTGCAAA	1.68	1.72	0.117	1.22	0.92	2.51	1.04	1.47	0.966	1.2	0.0132	0.98	0.426	0.745	0.994	1.1	-0.0169	1.62	0.679	1.47
